The structures appear in SMILES notation. Where “and” joins values, the source holds several entries; their conditions need not be identical. Identical values can stand only once. Records with an inconclusive call do not appear. Where a structure was tested more than once in an assay, its records may differ in their call. Calls of active or inactive are those of the source. Calls follow the shape of the dose curve; as a rule, active = well fitted curve in the direction sought with a large enough effect in the repeat runs; inconclusive = weak or mixed curves; inactive = no such curve, though single readings can be large; an effect the other way counts as inactive or inconclusive.

The nature of assay [1]: A CellTox Green Cytotoxicity Assay to monitor cytotoxicity in HEK293 cells - 32 hour (AID 1224881). Also: nearly all actives have a fitted effect of over 40% in size. In a few lines: (§1)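 Homogeneous no-lysis format: HEK293 cell suspension mixed with CellTox Green reagent, seeded, incubated 5 h at 37 C/5% CO2, then dosed by pintool with compound in DMSO.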
Assay [2] can be described thus: A CellTox Green Cytotoxicity Assay to monitor cytotoxicity in HepG2 cells - 0 hour (AID 1224882). Also: nearly all actives have a fitted effect of over 35% in size. In a few lines: (§2)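 Fluorescent DNA-binding dye, 600 HepG2 cells/well, 5 h preincubation then compound in DMSO; same plates read at 0–40 h, 37 C.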
Assay [3] in a line: A CellTox Green Cytotoxicity Assay to monitor cytotoxicity in HepG2 cells - 32 hour (AID 1224883). Also: nearly all actives have a fitted effect of over 50% in size. An outline of the steps:
as §2

Assay [4] is described as follows: A CellTox Green Cytotoxicity Assay to monitor cytotoxicity in HEK293 cells - 8 hour (AID 1224884). Also: nearly all actives have a fitted effect of over 35% in size. In a few lines: as §1
The nature of assay [5]: qHTS RealTime-Glo MT Cell Viability Assay in HEK293 cells - 24 hour (AID 1224886). Also: nearly all actives have a fitted effect of over 50% in size. An outline of the steps:
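Reads taken at 0, 8, 16, 24, 32 and 40 h from the same wells. HEK293 cells (600/well) carried RealTime-Glo reagents from seeding, with compound added after a 5 h settle at 37 C.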

Assay [6] is described as follows: qHTS RealTime-Glo MT Cell Viability Assay in HEK293 cells - 8 hour (AID 1224887). Also: nearly all actives have a fitted effect of over 50% in size. In a few lines: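 Measured as luminescence from the same continuously cultured HEK293 wells at successive time points (0, 8, 16, 24, 32, 40 h) after compound addition. Reagent present from seeding; dosing at 5 h; incubation 37 C.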
Assay [7] can be described thus: A CellTox Green Cytotoxicity Assay to monitor cytotoxicity in HEK293 cells - 16 hour (AID 1224888). Also: nearly all actives have a fitted effect of over 35% in size. An outline of the steps:
as §1

Assay [8] can be described thus: qHTS RealTime-Glo MT Cell Viability Assay in HepG2 cells - 0 hour (AID 1224889). Also: nearly all actives have a fitted effect of over 50% in size. An outline of the steps:
(§3)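 HepG2 suspension premixed with RealTime-Glo reagents is plated at 600 cells per well and left 5 h at 37 C/5% CO2. Compounds in DMSO then go in, and bioluminescence reflecting viable cell number is recorded over 40 h.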

A short description of assay [9]: A CellTox Green Cytotoxicity Assay to monitor cytotoxicity in HepG2 cells - 8 hour (AID 1224890). Also: nearly all actives have a fitted effect of over 45% in size. An outline of the steps:
as §2

Assay [10] is described as follows: qHTS RealTime-Glo MT Cell Viability Assay in HepG2 cells - 16 hour (AID 1224885). Also: nearly all actives have a fitted effect of over 50% in size. An outline of the steps: as §3
Potency is read from the fitted curve at half-maximal effect.

For the compound `Clc1ccc(C(Cl)(Cl)Cl)cc1`, the Potency result in assay [1], in assay [2], in assay [3], in [4], in assay [5] and in [6] was “inactive” in each case. Further, the Potency result in assay [7], in [8] and in [9] was “inactive” throughout.

`CCOC(=O)c1ccccc1N`: the Potency result in assay [1], in assay [5], in [6], in assay [7] and in [8] was “inactive” each time. Besides, the Potency result in assay [2] was “inactive and 43.6 µM (active)”; in [3], “inactive and 54.9 µM (active)”; in assay [4], “inactive and 43.6 µM (active)”; in assay [9], “inactive and 49 µM (active)”.

With `CC1=C(C(=O)Nc2ccccc2)SCCO1`, the Potency result in assay [1], in [2], in assay [3], in assay [4], in assay [5] and in assay [6] was “inactive” in each case. Besides, the Potency entry in assay [7], in [8] and in assay [9] was “inactive” throughout.

`CCN(CC)C(=O)C(C)Oc1cccc2ccccc12` (centres undefined): the Potency result in assay [1], in assay [2], in assay [3], in [4], in assay [10] and in [5] was “inactive” in each case. Besides, the Potency entry in assay [6], in [7] and in [9] was “inactive” each time. Moreover, the Potency in assay [8] is 43.6 µM (active).

Consider `CCCCOCC1CO1` (centres undefined), for which the Potency result in assay [1] was “inactive and 19.5 µM (active)”; in assay [2], “inactive and 38.9 µM (active)”; in [3] it was “inactive and 43.6 µM (active)”; in assay [4], “inactive and 24.5 µM (active)”; in assay [9], “inactive and 43.6 µM (active)”. Further, the Potency entry in assay [10], in assay [5], in [6] and in assay [8] was “inactive” throughout.

For the compound `COP(=O)(NC(C)=O)SC` (centres undefined), the Potency result in assay [1], in assay [2], in assay [3], in [4], in assay [5] and in assay [6] was “inactive” each time. Besides, the Potency result in [7], in assay [8] and in assay [9] was “inactive” in each case.

With `Clc1cccc(Cl)c1`, the Potency entry in [1], in [2], in assay [3], in assay [4], in assay [10] and in assay [5] was “inactive” each time. Moreover, the Potency result in [6], in [7], in assay [8] and in assay [9] was “inactive” each time.

Consider `CCCCCCCC[N+](C)(CCCCCCCC)CCCCCCCC`, for which the Potency in assay [1] was 17.3 µM (active) and 27.6 µM (active) and 11 µM (active); in assay [3], 8.69 µM (active) and 19.5 µM (active) and 13.8 µM (active); in assay [4] it was 24.5 µM (active) and 13.8 µM (active); in assay [10], 15.5 µM (active) and 21.9 µM (active) and 13.8 µM (active); in assay [5] it was 548 nM (active) and 138 nM (active) and 2.19 µM (active); in [6], 9.75 µM (active) and 21.9 µM (active) and 15.5 µM (active). The Potency is 24.5 µM (active) and 24.6 µM (active) and 15.5 µM (active) in [7]; 21.8 µM (active) and 39 µM (active) and 21.9 µM (active) in [9]. Also, the Potency result in assay [2] and in assay [8] was “inactive” in each case.

`CN(C)P(=O)(N(C)C)N(C)C`: the Potency result in [1], in [2], in assay [3], in assay [4], in [10] and in [5] was “inactive” in each case. The Potency entry in assay [6], in assay [7], in assay [8] and in [9] was “inactive” each time.

With `CC(C)CON=O`, the Potency entry in [1], in assay [2], in assay [3], in assay [4], in [10] and in [5] was “inactive” throughout. In addition, the Potency entry in [6], in assay [7], in assay [8] and in assay [9] was “inactive” in each case.

As to `N#CC(c1ccccc1)c1ccccc1`, the Potency entry in assay [1], in assay [2], in assay [3], in [4], in assay [10] and in assay [5] was “inactive” throughout. For the same compound, the Potency result in assay [6], in assay [7], in [8] and in assay [9] was “inactive” throughout.

Consider `CCCCOCCOC(C)=O`, for which the Potency result in [1], in [2], in assay [3], in assay [4], in assay [5] and in assay [6] was “inactive” throughout. Also, the Potency result in [7], in assay [8] and in assay [9] was “inactive” in each case.

Regarding `Nc1ncn[nH]1`, the Potency result in assay [1], in assay [2], in [3], in assay [4], in assay [10] and in [5] was “inactive” each time. The Potency result in assay [6], in assay [7], in assay [8] and in assay [9] was “inactive” each time.

Consider `Cc1cc(Cl)ccc1N=CN(C)C`, for which the Potency result in assay [1], in [2], in [3], in [4], in assay [10] and in assay [5] was “inactive” throughout. Further, the Potency entry in assay [6], in [7], in assay [8] and in assay [9] was “inactive” each time.

In the case of `C=CC(Cl)CCl` (centres undefined), the Potency entry in assay [1], in assay [2], in assay [3], in [4], in assay [10] and in assay [5] was “inactive” each time. Also, the Potency entry in assay [6], in assay [7], in [8] and in [9] was “inactive” each time.

Regarding `CC(C)(c1ccccc1)c1ccc(O)c(C(C)(C)c2ccccc2)c1`, the Potency was 38.5 µM (active) and 43.6 µM (active) in assay [1]; 48.5 µM (active) and 43.6 µM (active) in assay [3]; 54.4 µM (active) and 43.6 µM (active) in assay [10]; 19.3 µM (active) and 30.9 µM (active) in assay [5]; 21.7 µM (active) and 30.9 µM (active) in assay [6]; 43.2 µM (active) in assay [7]. Besides, the Potency in assay [9] was 48.5 µM (active) and 49 µM (active). The Potency entry in assay [2], in assay [4] and in [8] was “inactive” in each case.

As for `CC(C)(O)C#N`, the Potency result in assay [1], in [2], in [3], in [4], in assay [10] and in assay [5] was “inactive” in each case. The Potency entry in assay [6], in [7], in assay [8] and in [9] was “inactive” each time.

For the origin of these results see PubChem BioAssay (Tox21).
